HT1080NT lethal: kills 2HG-producing HT-1080-NT fibrosarcoma cells. HT-1080-NT fibrosarcoma viability, CellTiter-Glo ATP luminescence, 48 h. AID 686970. Potency, µM (series often up to 46.1 µM), hits mostly cytotoxic. actives 1.6% (n = 360,000);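 note: NT is the 2HG producing partner of a matched IDH1 knockdown line; nearly all actives have a fitted effect of over 55% in size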
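A 48-hour cytotoxicity screen used HT-1080-NT cells plated 2 hours before compound delivery. ATP-based CellTiter-Glo luminescence measured viability, normalized to DMSO and no-cell controls.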
KB-3-1 tox: KB-3-1 parental cell cytotoxicity | KB-3-1 viability, CellTiter-Glo ATP luminescence, 72 h | Potency, µM (highest dose often 46.1 µM), usual class: cytotoxic | actives 1.4% (n = 400,000) | AID 1347075; note: nearly all actives have a fitted effect of over 60% in size
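Parental KB-3-1 viability, qHTS format: 72 h compound exposure, 37 °C; CellTiter-Glo; media-only wells and DMSO plates as controls; concentration-effect fits on corrected data.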
DT40 TDP1 no CPT: qHTS for Inhibitors of human tyrosyl-DNA phosphodiesterase 1 (TDP1): qHTS in cells in absence of CPT; DT40 Tdp1-/- hTDP1 cells, no CPT, ATP luminescence, 48 h; Potency, µM (titrated, usually from 46.2 µM), hits mostly inhibitors; actives 15% (n = 420,000); AID 686978, 2013; note: nearly all actives have a fitted effect of over 55% in size
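Growth of hTDP1-complemented DT40 Tdp1-knockout cells is measured by ATP luminescence after at least 48 hr compound exposure at 37 °C, with DMSO substituting for the 20 nM CPT used in the parallel screen.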
HT1080 IDH1KD tx: toxicity to HT-1080 IDH1 knockdown cells (counter line); HT-1080 IDH1 knockdown viability, ATP luminescence, 48 h; AID 686971; Potency, µM (doses to about 46.1 µM), usual class: cytotoxic; actives 2% (n = 360,000)
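After a 2 h attachment period, IDH1KD HT-1080 cells took pin-transferred compound for 48 h at 37 °C; ATP-based luminescence after 10 min room-temperature reagent incubation reported viability.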
TDP1 cell CPT: DT40-hTDP1 cell growth loss with CPT | AID 686979 | chicken DT40 Tdp1-/-;hTDP1 cells + 20 nM CPT, ATP luminescence, 48 h | Potency, µM (titrated, usually from 46.2 µM), hits mostly inhibitors | actives 12% (n = 420,000); note: nearly all actives have a fitted effect of over 55% in size
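Cell growth measured by CellTiter-Glo luminescence after a minimum 48 h, 37 C compound exposure with 20 nM CPT in Tdp1-knockout DT40 cells stably expressing hTDP1, seeded 400/well; qHTS titration format.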
KB-V1 MDR tox: KB-V1 MDR subline cytotoxicity. KB-V1 MDR cells viability, CellTiter-Glo, 72 h. Potency, µM (series often up to 46.1 µM), most hits filed as cytotoxic. actives 3.4% (n = 400,000). AID 1347076; note: nearly all actives have a fitted effect of over 60% in size
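Cytotoxicity via CellTiter-Glo luminescence after 72 h compound exposure at 37 degrees C. Cells: drug-selected KB-V1 line, DMEM phenol-red free plus 10% FBS. Compounds tested at multiple concentrations; normalized data fitted to concentration-effect curves.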
A number is an active result; . = inactive; ? = inconclusive; / = not tested or not shown; [ ] = remark or other dose. In the library only some 19% were active in any assay of this set; here they are far more common. Calls come from the whole dose curve; as a rule, active = well fitted curve in the direction sought with a large enough effect; inconclusive = small, poorly fitted or top-dose-only effect, or another doubt; inactive = no such curve, though single readings can be large; an effect the other way counts as inactive or inconclusive.

SMILES | HT1080NT lethal | KB-3-1 tox | DT40 TDP1 no CPT | HT1080 IDH1KD tx | TDP1 cell CPT | KB-V1 MDR tox
C[C@@H]1NC(=O)[C@@H](N)CNC(=O)[C@H](C2CCNC(N)=N2)NC(=O)/C(=C/NC(N)=O)NC(=O)[C@H](CNC(=O)C[C@@H](N)CCCN)NC1=O (some centres not stated) | / | / | . | / | . | /
O=C(c1cccc(S(=O)(=O)N2CCc3ccccc3C2)c1)N1CCN(c2ccc(O)cc2)CC1 | . | ? | 12µM | . | 15µM | 13µM
COc1ccc(NC(=O)Cn2c(=O)n(-c3cc(C)cc(C)c3)c(=O)c3oc4ccccc4c32)cc1OC | / | / | 8.2µM | / | 8.2µM | /
COc1cc(/C=C(\C#N)C(N)=O)cc(CSc2nc3ccccc3s2)c1O | / | / | 15µM | / | 15µM | /
Cc1cccc(NC(=O)CN2C(=O)c3cccnc3Oc3ccc(Cl)cc32)c1C | / | . | 20.6µM | / | . | .
COCCCn1c(=N)c(S(=O)(=O)c2ccccc2)cc2c(=O)n3cccc(C)c3nc21 | / | . | / | / | / | ?
O=C(C[C@H]1CC[C@@H](NS(=O)(=O)c2ccccc2)[C@@H](CO)O1)NCc1ccc(Cl)c(Cl)c1 | . | . | 21µM | . | 21µM | .
O=[N+]([O-])c1nn(-c2ccc3c(c2)OCCO3)n(O)c1=NC1CCN(Cc2ccccc2)CC1 | . | . | ? | . | 10.3µM | .
CCN(c1ccccc1)S(=O)(=O)c1ccc(NC(=O)c2cc(=O)c3c(C)cc(C)cc3o2)cc1 | / | . | . | / | . | .
Cc1ccc(S(=O)(=O)NCCS(=O)(=O)N2CCN(c3ccccc3)CC2)cc1 | . | . | ? | . | . | .
CCS(=O)c1scc(-c2ccc(Cl)cc2)c1C#N (configuration not stated) | . | ? | ? | . | ? | 21µM
Cc1nnc(N2C(=O)c3cccc4c([N+](=O)[O-])ccc(c34)C2=O)s1 | ? | . | 4.6µM | ? | 7.3µM | .
Cc1cc(Cl)c(OCCCN2CCCCC2)c(Br)c1 | . | ? | ? | . | . | .
CN(CCO)C(=O)c1cn(C2CCN(Cc3c(F)cccc3Cl)CC2)nn1 | / | / | . | / | .[9.04 µM] | /
COc1cccc(/C=N/Nc2cc(N3CCOCC3)ncn2)c1O | ? | 10µM | 6.5µM | 5.8µM | 5.8µM | .
Cc1cccc(NC(=O)CSc2nc3ccccc3nc2N2CCCCC2)c1C | / | . | 12µM | / | 23µM | .
COC(=O)[C@@H]1CCCN1S(=O)(=O)Cc1ccccc1 | / | . | . | / | . | .
O=C(Cc1ccc2c(c1)OCCO2)N1CCN(S(=O)(=O)c2cccc(Cl)c2Cl)CC1 | . | . | . | . | . | 23µM
Cc1cccc(NC(=S)Nc2cccc(C(F)(F)F)c2)n1 | . | ? | ? | . | ? | ?
Cc1ccc(CN2C(=O)c3ccccc3C2C(=O)NC2CCCCCC2)cc1 (configuration not stated) | / | . | ? | / | . | .
COc1ccc(N(C(=O)c2ccc(C)cc2)S(=O)(=O)c2ccc(Cl)cc2)cc1 | / | . | ? | / | ? | .
O=C1CCC/C=C\C[C@H](CC(=O)N(CCO)Cc2ccccc2)C(=O)N2CCC[C@@H]2CO1 | . | . | . | . | . | .
CN(C)c1ccc(-c2nnc(-c3ccccc3F)o2)cc1 | . | . | ? | . | . | .
O=C(CN1CCN(Cc2ccc(Cl)cc2)C1=O)NCCCN1CCN(c2ccc(F)cc2)CC1 | ? | ? | 10µM | 16µM | 8.9µM | .
O=c1onc(-c2ccccc2Cl)n1-c1ccccc1Cl | . | . | . | . | . | .
CC(CCC(=O)O)C1CCC2C3C(O)C[C@@H]4CC(O)CC[C@@]4(C)C3CC(O)[C@]12C (some centres not stated) | / | / | . | / | . | /
CCOC(=O)Cn1c(=O)cc(-c2ccccc2)c2c(C)nn(C)c21 | / | . | ? | / | ? | .
Cc1cccc(C(=O)c2cn[nH]c2-c2ccc(C)cc2O)c1 | . | . | . | . | . | .
COc1cccc(Nc2nc(C(N)Cc3ccc(C(F)(F)F)cc3)cs2)n1 (configuration not stated) | 13µM | . | 11.6µM | 23.1µM | 9.2µM | .

Screens: PubChem BioAssay, National Center for Advancing Translational Sciences (NCATS)
